Experiments:
Format in all cases: functional
[1] = target: Solute carrier family 2, facilitated glucose transporter member 1 (Homo sapiens) (UniProt P11166); test: ST_JUDE_LEISH: Cytotoxicity at 2uM final concentration against transgenic Leishmania Mexicana promastigotes LmGLUT1 that are glucose transport deficient and complemented with the human glucose transporter GLUT1. Activity is measured by DNA content using SYBR green in vitro
[2] = target: Hexose transporter 1 (Plasmodium falciparum) (UniProt O97467); test: ST_JUDE_LEISH: Cytotoxicity at 2uM final concentration against transgenic Leishmania Mexicana promastigotes LmPfHT that are glucose transport deficient and complemented with the Plasmodium falciparum hexose transporter. Activity is measured by DNA content using SYBR green in vitro
[3] = target: Glucose transporter (Leishmania mexicana) (UniProt O61059); test: ST_JUDE_LEISH: Cytotoxicity at 2uM final concentration against transgenic Leishmania Mexicana promastigotes LmGT2 that are glucose transport deficient and complemented with the L. Mexicana glucose transporter 2. Activity is measured by DNA content using SYBR green in vitro

Sequence of Solute carrier family 2, facilitated glucose transporter member 1 (Homo sapiens) (P11166 whole entry): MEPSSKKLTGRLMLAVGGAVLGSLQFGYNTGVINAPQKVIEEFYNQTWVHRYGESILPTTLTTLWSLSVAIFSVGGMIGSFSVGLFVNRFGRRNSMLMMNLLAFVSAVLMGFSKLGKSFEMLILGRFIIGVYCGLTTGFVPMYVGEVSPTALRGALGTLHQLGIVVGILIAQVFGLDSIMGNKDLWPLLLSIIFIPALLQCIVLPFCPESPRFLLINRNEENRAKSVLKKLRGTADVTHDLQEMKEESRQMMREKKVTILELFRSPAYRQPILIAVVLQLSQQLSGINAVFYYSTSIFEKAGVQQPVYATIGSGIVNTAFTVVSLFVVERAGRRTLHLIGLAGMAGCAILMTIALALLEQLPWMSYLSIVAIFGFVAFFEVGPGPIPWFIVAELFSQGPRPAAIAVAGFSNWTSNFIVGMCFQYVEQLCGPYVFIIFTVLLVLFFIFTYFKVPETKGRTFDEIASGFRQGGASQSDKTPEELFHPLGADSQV

| SMILES | inhibition [1] [%] | inhibition [2] [%] | inhibition [3] [%] |
| --- | --- | --- | --- |
| Oc1ccc(CCNCCCCCCNCCc2ccc(Cl)cc2)c(Cl)c1O | -2.47 | -4.06 | -1.17 |
| Cc1cc(-c2cc3nc4c(c(O)n3n2)CCCC4)c(C)o1 | 4.05 | 8.94 | 6.14 |
| COc1ccc(CCC(C)N2CC(N)C(c3cn(C)c4cnccc34)C2)cc1 (stereo unspecified) | 9.7 | 9.62 | 7.69 |
| CCOc1cccc(C(=O)Nc2nonc2-c2ccc(OC)c(OC)c2)c1 | 10.3 | 9.2 | 7.57 |
| Cc1ccccc1C1CCN(C2CCC(NC(=O)C3=Cc4cc(Cl)ccc4OC3)CC2)CC1 (stereo unspecified) | -3.31 | 2.37 | 1.59 |
| NC(=O)c1cccc(Nc2nccc(Nc3ccc(Oc4c(Cl)cccc4Cl)c(Cl)c3)n2)c1 | 9.27 | 9.62 | 2.92 |
| CC(C)CNC(=O)CN1C(=O)C(c2ccccc2)(c2ccccc2)N=C1N | 4.76 | 4.66 | 2.29 |
| O=C(Nc1ccc(Cl)cc1)Nc1cccc(-c2cccc(-c3nc4cc(F)ccc4[nH]3)c2)c1 | 7 | 6.99 | 6.45 |
| FC(F)(F)Oc1ccc(-c2cnc3ccc(NCc4ccncc4)nn23)cc1 | 2.41 | 3.58 | -1.87 |
| CN(C(=O)C(C)(C)Oc1ccc(Cl)cc1)C1CCN(CCCCCNC(=O)/C=C/c2ccc(Cl)c(Cl)c2)CC1 | 1.85 | 2.76 | 0.52 |
| COc1ccc2c(=NN=Cc3cccc(F)c3)cc(C)[nH]c2c1 | -1.29 | 4.27 | 1.95 |
| O=C(NC1CCCC1)c1cc2c(=O)n3ccccc3nc2[nH]/c1=N/CCc1ccccc1 | 11.5 | 8.49 | 5.94 |
| COc1ccc2sc(CNCCCNc3cc(=O)c4ccccc4[nH]3)c(Cl)c2c1 | 3.04 | 3.59 | 4.49 |
| CC(C)CNc1nc(N)nc2ccc3c(ccn3CC(C)C)c12 | 1.7 | -0.47 | -0.02 |
| CN(C)C(CNC(=O)c1cc(-c2ccncc2)c(-c2ccc(NC(=O)Nc3ccccc3)cc2)o1)c1ccccc1 (stereo unspecified) | -0.56 | -0.15 | -0.82 |
| CC(C)C1=NC(=O)c2cc([N+](=O)[O-])ccc2CN1 | 1.78 | 1.79 | 2.11 |
| Cn1c(N=C2NC3(c4ccccn4)NC(=Nc4nc5ccccc5n4C)NC3(c3ccccn3)N2)nc2ccccc21 (stereo unspecified) | 1.54 | 2.5 | 0.64 |
| Nc1nc(NCC2CCC(CNS(=O)(=O)c3cccc4ccccc34)CC2)nc2ccccc12 (stereo unspecified) | 7.11 | 3.12 | 1.21 |
| COc1ccc2[nH]ccc(=NN=Cc3ccncc3)c2c1 | 3.57 | 3.95 | 3.39 |
| CN(Cc1cccc(O)c1)C1CCN(c2cc(NC(=O)c3ccc(F)cc3)ccn2)CC1 | 2.02 | 3.1 | 3.78 |
| CCc1nc(N)nc(N)c1-c1ccc(F)c(F)c1 | 3 | 5.22 | 3.74 |
| COc1ccc(NC(=O)NCC2CCCN(CCCCCNC(=O)/C=C/c3ccc(Cl)c(Cl)c3)C2)c(OC)c1 (stereo unspecified) | -0.03 | 3.1 | 0.18 |
| O=C(Cc1ccc(NC(=O)c2ccc(O)c(-c3ccc(Cl)c(Cl)c3)c2)cc1)NCCN1CCCCC1 | -0.79 | -0.35 | 0.58 |
| CC1(C)CN2CCCC2c2cc(NC(=O)/C=C/c3ccccc3Cl)ccc21 (stereo unspecified) | 3.26 | 2.04 | 0.94 |

| SMILES | inhibition [1] [%] | inhibition [2] [%] | inhibition [3] [%] |
| --- | --- | --- | --- |
| CC1CCCC(Nc2noc(-c3sccc3Br)n2)C1 (stereo unspecified) | -0.93 | 0.6 | -2.55 |
| CC(C)c1ccc(O)cc1Nc1ccnc2ccc(C(F)(F)F)cc12 | 1.29 | -0.72 | -0.66 |
| COc1ccc(-c2ccc(NC(=O)c3ccc(Cl)cc3)cc2)cc1CN1CCN(C)CC1 | -0.67 | -2.59 | -0.55 |
| CC(C)CC(=O)N1CCNC[C@@H]1C(=O)NCc1ccc(Cl)c(Cl)c1 | 2.93 | 1.04 | 3.02 |
| Cc1cc(N2Cc3ccccc3C2)nc(Nc2cccc(C#N)c2)n1 | 4.07 | 4.04 | 2.59 |
| Cc1cccc(C(=O)Nc2ccnc(N3CCC(N(C)Cc4ccccc4)CC3)c2)c1 | -1.46 | -0.98 | -0.83 |
| Cc1cc(Oc2cc(NC(=O)c3sc4ncn(Cc5ccccc5F)c(=O)c4c3C)cc([N+](=O)[O-])c2)ccc1Cl | 1.2 | 1.84 | 1.68 |
| c1cc(-c2ccc(CNCCc3ccncc3)cc2)cc(-c2nc3ccccc3[nH]2)c1 | 1.85 | 0.82 | 3.55 |
| COc1ccc2nc(C)cc(Nc3ccc(N4CCN(C)CC4)cc3)c2c1 | 0.93 | 2.03 | 0.99 |
| CC(C)C(=O)n1ncc2c3c(N)nc(N)nc3ccc21 | -0.81 | -1.08 | -0.01 |
| COc1cc2c(cc1C(F)(F)F)N(C(=O)Nc1cc(F)c(F)c(-c3cccnc3)c1)CC2 | 10.1 | 1.42 | -4.39 |
| Cc1ccc2nc(C)cc(Nc3ccccc3O)c2c1 | -0.76 | -1.41 | -1.03 |
| CN1CCC(N(Cc2ccc(-c3ccc(C(F)(F)F)cc3)cc2)C(=O)Cn2c(SCc3cccc(F)c3F)cc(=O)c3c2CCC3)CC1 | -1.29 | 0.12 | 1.56 |
| c1ccc(Oc2ccc(Nc3ccnc(Nc4ccc(OCCN5CCCCC5)cc4)n3)cc2)cc1 | 8.95 | 12.8 | 18.4 |
| CC(C)(C)c1ccc(CN2CCC(CNC(=O)c3cc(-c4cccc(Cl)c4)cs3)C2)cc1 (stereo unspecified) | 16.7 | 3.66 | 1.5 |
| CCc1ccc(NC(=O)c2ccc(CN3CCCN(Cc4cccc(O)c4)CC3)cc2)cc1 | -0.63 | -1.78 | 2.57 |
| Cc1c(Cl)cccc1S(=O)(=O)N1CCCCC(c2ccc(C(F)(F)F)cc2)=N1 | 0.39 | 3.08 | -0.52 |
| CCN1CCC(N(Cc2ccc(-c3ccc(C(F)(F)F)cc3)cc2)C(=O)Cn2c(CCc3cccc(F)c3F)cc(=O)c3ccccc32)C1 (stereo unspecified) | 0.08 | 1.38 | -0.49 |
| CC(=O)Nc1nc(C(=O)Nc2cccc(-c3cccc(-c4nc5cc(F)ccc5[nH]4)c3)c2)cs1 | 2.3 | 3.28 | 2.66 |
| Cc1nc(NCc2ccccc2)cc(NCC(O)c2ccc(O)cc2)n1 (stereo unspecified) | 8.37 | 8.57 | 7.2 |
| CCNc1cc(-c2cccc(OC)c2)nc(Nc2ccc(F)cc2)n1 | 7.43 | 7.1 | 2.87 |
| COc1ccccc1CCNC(=O)c1cnc(N2CCN(c3ccncc3)CC2)c(Cl)c1 | 74.5 | 83.8 | 82.9 |
| O=S(=O)(Nc1ccc(CCN2CCC(N3CCCCC3)CC2)cc1)c1cccc(C(F)(F)F)c1 | 6.42 | 7.5 | 5.56 |
| CC(C)C[C@H](NC(=O)c1cc2cc(OCCN3CCNCC3)ccc2o1)C(=O)NC1CC[C@@H](C)N(C(=O)Nc2ccc(Cl)cc2)CC1=O (stereo partly specified) | 3.2 | 5.04 | 3.85 |

| SMILES | inhibition [1] [%] | inhibition [2] [%] | inhibition [3] [%] |
| --- | --- | --- | --- |
| CCOC(=O)c1c(NC(=O)c2ccccc2)sc2c(O)c(CNC3CCCCC3)ccc12 | -1.14 | -0.58 | -0.44 |
| CNCC(C)(C)c1nc(-c2ccc(Cl)c(O)c2)c(-c2ccncc2)[nH]1 | -1.98 | -1.37 | -3.28 |
| CCOC(=O)c1cn(CC)c2cc(N3CCCCCC3)c(F)cc2c1=O | 10.3 | 4.48 | 3.87 |
| CC(C)(C)N1CCC(N(Cc2ccc(-c3ccc(C(F)(F)F)cc3)cc2)C(=O)Cn2c(CCc3cccc(F)c3F)cc(=O)c3ccccc32)CC1 | 1.29 | 0.14 | 1.02 |
| COc1cc2c(cc1N1CC(C)NC(C)C1)N(C(=O)c1ccc(-c3ccc(-c4ncc[nH]4)cc3C)cc1)CC2 (stereo unspecified) | 2.21 | 1.1 | 3.39 |
| CC(C)c1cc(Oc2c(I)cc(CCNC(=N)N)cc2I)ccc1O | -0.6 | -0.01 | -2.44 |
| CN(C)c1ccc(-c2ccc(C(=O)NC3CCN(Cc4ccc(C(C)(C)C)cc4)CC3)s2)cc1 | 2.66 | 1.51 | -2.12 |
| Cc1cc(N(C)C)nc(Nc2ccc(NC(=O)CCc3ccccc3)cc2)n1 | 3.05 | 6.42 | 2.1 |
| CCOc1cc(O)c(-c2nc(N)ncc2-c2ccc3c(c2)OCCO3)cc1CC | 9.25 | 11 | 4.66 |
| CCNc1cc(C(=O)N[C@@H](Cc2ccccc2)[C@H](O)CNCCCc2ccc(OC)cc2)cc(N2CCCC2=O)c1 | 0.4 | 0.76 | 1.05 |
| Cc1ccc(/C=C2/SC(=Nc3ccccc3)NC2=O)c(C)c1 | 13.2 | 12.1 | 7.9 |
| Cc1nc2nc(N)nc(N)c2c(C)c1Cc1c(Cl)cccc1Cl | 8.8 | 10.7 | 7.3 |
| COc1ccc(C(=O)NCc2ccc(N)nc2C)cc1Nc1ncc(-c2cccc(N(C)C)c2)cn1 | 0.19 | -1.36 | 1.76 |
| CCNc1cc(C(=O)N[C@@H](Cc2ccccc2)[C@H](O)CNCCc2cccc3ccccc23)cc(N2CCCC2=O)c1 | -0.63 | -0.02 | -1.96 |
| Cc1ccc(S(C)(=O)=O)cc1/C=C/C(=O)O | 9.4 | 8.46 | 10.4 |
| FC(F)(F)c1cc(C(F)(F)F)c2cc(CNCCCNc3nc4ccccc4[nH]3)[nH]c2c1 | -1.02 | 0.32 | -1.92 |
| NCCCOc1cnc(-c2ccccc2)c2nc(-c3nonc3N)n(CCc3ccccc3)c12 | 4.6 | 2 | 1.33 |
| Cc1cccc2nc(-c3ccc(-c4ccc(CNCC(C)C)cc4)cc3)[nH]c12 | 15.3 | 13.6 | 8.18 |
| N#Cc1cccc(C(=O)N2CCOC(CCN3CCC(c4ccccc4)CC3)(c3ccc(Cl)c(Cl)c3)C2)c1 (stereo unspecified) | 4.51 | 2.24 | 2.33 |
| COc1ccc(NC(=O)/C=C/c2ccccc2Cl)cc1OCCN1CCC(c2nc3ccccc3[nH]2)CC1 | 3.22 | 1.68 | 2.78 |
| OCCN1CCN(Cc2ccc(-c3cccc(-c4nc5cc(C(F)(F)F)ccc5[nH]4)c3)cc2)CC1 | 7.65 | 7.08 | 7.33 |
| Cc1ccnc(NC(c2ccc(Cl)c([N+](=O)[O-])c2)c2ccc3cccnc3c2O)c1 (stereo unspecified) | 0.43 | -0.87 | -1.39 |
| COc1ccc(-c2cc(C(=O)N3CCc4ccccc43)c3ccccc3n2)cc1OC | -0.76 | 1.24 | -0.93 |
| O=C(/C=C/c1ccc(Cl)c(Cl)c1)NCCCCCN1CCC(CCCNC(=O)Nc2ccc(C(F)(F)F)cc2)CC1 | -1.43 | -2.93 | -1.92 |
